# High-throughput results (PubChem)
# This is a sample that favours compounds with a hit; in the whole collection about 4.3% have one here.
# Anthrax LF inh2: anthrax lethal factor protease inhibition | P15917 | multiplex microsphere protease cleavage assay, LF | inhibition, % at 10 µM | 0.12% of 360,000 active | AID 588501; note: plate controls were buffer without enzyme for full effect and enzyme alone for no effect
# BoNT-A LC inh2: BoNT A light chain protease inhibition. 0.17% of 360,000 active. inhibition, % at 10 µM. multiplex microsphere protease substrate cleavage, flow cytometry. AID 588499; note: plate controls were buffer without enzyme for full effect and enzyme alone for no effect
# PfHsp40 yeast: restores yeast growth despite PfHsp40 toxicity. S. cerevisiae expressing PfHsp40, growth rescue, ATP luminescence. growth rescue, % at 12.5 µM. 0.68% of 340,000 active. AID 504582; in the data active = growth rescue above about 28%, passing the limit was not always enough; inconclusive = no clear call, values can overlap the other calls;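 note: yeast W303a lacking pdr1 and pdr3 grown in galactose medium; growth measured after three days at 30 °C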
# MazF activator: MazEF (E. coli) toxin RNase activation | P0AE70 | FAM/BHQ RNA-DNA oligo cleavage fluorescence, 5 h | activation, % at 20 µM | 0.32% of 350,000 active | AID 504720; in the data active = activation above about 50%
# Target sequence (P0AE70 whole entry, looked up): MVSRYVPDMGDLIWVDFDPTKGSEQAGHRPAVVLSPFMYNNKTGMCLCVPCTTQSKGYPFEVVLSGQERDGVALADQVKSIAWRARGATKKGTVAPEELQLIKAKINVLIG
# Bead autofluor: counter-screen for toxin protease inhibitors: compound fluorescence; compound autofluorescence counterscreen, microsphere flow cytometry; active compounds read high; fluorescence intensity (concentration not given with the values); 3.1% of 360,000 active; in the data active = fluorescence intensity above about 16000; inconclusive = no clear call, values can overlap the other calls
# BoNT F protease: BoNT F light chain protease inhibition; Multiplex microsphere protease cleavage assay, flow cytometry; inhibition, % at 10 µM; 0.22% of 360,000 active; in the data active = inhibition above about 35%, passing the limit was not always enough; inconclusive = no clear call, values can overlap the other calls; note: plate controls were buffer without enzyme for full effect and enzyme alone for no effect
# Numbers without * were called inactive; u = inconclusive; x = no result shown. Cut-off read from the data, not from the text of the source, unless noted: active = inhibition above about 30%; inconclusive = no clear call, values can overlap the other calls; inactive = below that.
SMILES,Anthrax LF inh2,BoNT-A LC inh2,PfHsp40 yeast,MazF activator,Bead autofluor,BoNT F protease
O=S(=O)(Nc1ccc(S(=O)(=O)Nc2ccccc2)cc1)c1ccccc1,-8,2,0,7,8314,5
Cc1ccccc1NC(=O)c1csc2c1CCCC2,-4,-3,1,0,20804*,-4
CCOc1cccc(C(=O)N(Cc2ccc(F)cc2)C2CCS(=O)(=O)C2)c1 (stereo unspecified),0,u,0,12,21464*,-2
COc1ccccc1Oc1cc(F)nc(N)n1,-10,u,1,-1,17544*,13
COc1ccc(C2C(C(=O)OCC(=O)N3CCCCC3)CCC(=O)N2c2ccc(OC)cc2)cc1 (stereo unspecified),-2,1,1,-2,3925,-7
CCOc1nc(NCCc2ccc(OC)c(OC)c2)nc(N2CCN(c3ccc(OC)cc3)CC2)n1,-2,-1,0,10,23445*,-1
Nc1nc(Br)c2c(F)cccc2c1-c1ccc(F)cc1,0,3,-3,7,22286*,2
O=C(NC1CCN(C(=O)c2ccccc2Br)CC1)c1ccccc1,-5,-1,0,2,3568,7
CN(c1ccc(OCC(=O)N2CCC(C(N)=O)CC2)cc1)S(=O)(=O)c1cccs1,-7,u,1,10,21812*,1
CC(=O)Nc1ccc(NC(=O)N2CCCCC2)cc1,-3,0,-1,1,3218,-2
COc1ccc(CCN2CC(C(=O)NCc3ccon3)CCC2=O)cc1 (stereo unspecified),2,0,x,7,3813,-3
Cc1sc2ncn(CC(=O)NCCCN3CC(C)CC(C)C3)c(=O)c2c1S(=O)(=O)N1CC(C)CC(C)C1 (stereo unspecified),-5,2,1,8,4132,2
Cc1ccccc1NC(=O)C1CC(Cl)=CCC1C(=O)O (stereo unspecified),-9,2,2,3,21780*,-1
CC(C)(C)NCC(O)COc1c(F)cc(Br)cc1F (stereo unspecified),1,2,2,7,22894*,2
COc1ccc(C(=O)NCc2ccncc2)cc1OC,0,1,-2,6,2638,1
CC1Oc2ccccc2N(CC(=O)N2CCc3ccccc32)C1=O (stereo unspecified),-4,1,1,-13,23145*,0
CC1CC(=O)c2c(cc3c(-c4c(O)cc(O)c5c(O)c6c(cc45)OC(C)CC6=O)c(O)cc(O)c3c2O)O1 (stereo unspecified),-37,-4,102*,9,4577,-91
C/C(=C\C(=O)Nc1nccs1)c1ccccc1,-4,u,0,4,17209*,-6
C=CCn1c(C)nnc1SCC(=O)Nc1ccc2c(c1)OCCO2,-2,0,-3,7,2910,-3
COc1cc(-c2nn3c(COc4ccccc4)nnc3s2)cc(OC)c1OC,2,-1,-1,5,23486*,1
CCCCn1c(N)c(N(CCOC)C(=O)CCS(=O)(=O)c2ccc(Cl)cc2)c(=O)[nH]c1=O,1,2,-2,-4,u,u
COC(=O)CN(n1cnnc1)S(=O)(=O)c1ccccc1,-6,2,0,-1,22038*,4
CC1CC(C)CN(C(=O)Cn2c(=O)n(CCCCC(=O)NC3CCCC3)c(=O)c3ccccc32)C1 (stereo unspecified),2,0,1,3,3620,37*
Cc1cccc(NC(=O)CNC(=O)c2ccc3nc[nH]c3c2)c1C,7,-10,1,-1,6588,-20
CC(C)n1cnc2cc(NCc3ccccc3O)ccc21,4,-1,0,-1,3499,7
Cc1cc([N+](=O)[O-])nn1CC(=O)NNC(=S)Nc1ccc(Cl)cc1,-2,-2,-1,-3,23664*,-3
CCOc1cc(S(=O)(=O)N2CCCCC2)ccc1F,-2,2,3,4,22074*,3
Cc1cc(=O)[nH]c(SCC(=O)N2CCCc3ccccc32)n1,3,1,1,-3,12890,5
Cc1[nH]n(-c2ccccc2)c(=O)c1CCO,10,-1,-1,8,4688,1
